# About 410 targets per protein were measured; listed, in parts, are those with the strongest signals and a random draw of the rest.
# How the values were obtained:
# Experiment in all cases: glycan array binding signal (z-score within array); higher = stronger binding
# Details in all cases: glycan notation: IUPAC condensed, linker removed
# [1] = target: GlcA3S(b1-3)Gal(b1-4)GlcNAc(b1-2)Man
# Procedure, shortened: (§1)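 The Consortium for Functional Glycomics database supplied 3228 glycan arrays, of which those lacking an available protein sequence were dropped. The binding signal, a within-array Z-score, was averaged across arrays of the same protein sequence and across linkers. Negative scores can be read as non-binding.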
# [2] = target: GlcNAc(a1-4)Gal(b1-4)GlcNAc
# Procedure, shortened: as §1
# [3] = target: GlcNAc(b1-2)Man(a1-3)[GlcNAc(b1-4)][GlcNAc(b1-2)Man(a1-6)]Man(b1-4)GlcNAc(b1-4)GlcNAc
# Procedure, shortened: as §1
# [4] = target: GlcNAc(b1-2)[GlcNAc(b1-4)]Man(a1-3)[GlcNAc(b1-4)][GlcNAc(b1-2)Man(a1-6)]Man(b1-4)GlcNAc(b1-4)GlcNAc
# Procedure, shortened: as §1
# GlcNAc(b1-3)Fuc = target: GlcNAc(b1-3)Fuc
# Procedure, shortened: as §1
# [5] = target: GlcNAc(b1-3)Gal(b1-3)GalNAc
# Procedure, shortened: as §1
# [6] = target: GlcNAc(b1-3)Gal(b1-4)GlcNAc(b1-2)[GlcNAc(b1-3)Gal(b1-4)GlcNAc(b1-6)]Man(a1-6)[GlcNAc(b1-3)Gal(b1-4)GlcNAc(b1-2)Man(a1-3)]Man(b1-4)GlcNAc(b1-4)GlcNAc
# Procedure, shortened: as §1
# [7] = target: GlcNAc(b1-3)Gal(b1-4)GlcNAc(b1-3)Gal(b1-4)GlcNAc(b1-2)Man(a1-3)[GlcNAc(b1-3)Gal(b1-4)GlcNAc(b1-3)Gal(b1-4)GlcNAc(b1-2)Man(a1-6)]Man(b1-4)GlcNAc(b1-4)GlcNAc
# Procedure, shortened: as §1
# [8] = target: GlcNAc(b1-3)Gal(b1-4)GlcNAc(b1-3)Gal(b1-4)GlcNAc(b1-3)Gal(b1-4)GlcNAc(b1-2)[GlcNAc(b1-3)Gal(b1-4)GlcNAc(b1-3)Gal(b1-4)GlcNAc(b1-3)Gal(b1-4)GlcNAc(b1-6)]Man(a1-6)[GlcNAc(b1-3)Gal(b1-4)GlcNAc(b1-3)Gal(b1-4)GlcNAc(b1-3)Gal(b1-4)GlcNAc(b1-2)Man(a1-3)]Man(b1-4)GlcNAc(b1-4)[Fuc(a1-6)]GlcNAc
# Procedure, shortened: as §1
# GlcNAc(b1-3)GalNAc = target: GlcNAc(b1-3)GalNAc
# Procedure, shortened: as §1
# [9] = target: GlcNAc(b1-4)GlcNAc(b1-4)GlcNAc
# Procedure, shortened: as §1
# GlcNAc(b1-6)GalNAc = target: GlcNAc(b1-6)GalNAc
# Procedure, shortened: as §1
# Kdn(a2-3)Gal(b1-4)GlcNAc = target: Kdn(a2-3)Gal(b1-4)GlcNAc
# Procedure, shortened: as §1
# [10] = target: Man(a1-2)Man(a1-2)Man(a1-3)Man
# Procedure, shortened: as §1
# Man(a1-3)[Man(a1-6)]Man = target: Man(a1-3)[Man(a1-6)]Man
# Procedure, shortened: as §1
# [11] = target: Man(a1-3)[Man(a1-6)]Man(b1-4)GlcNAc(b1-4)[Fuc(a1-6)]GlcNAc
# Procedure, shortened: as §1
# [12] = target: Neu5Ac(a2-3)Gal(b1-3)GlcNAc(b1-2)Man(a1-3)[GlcNAc(b1-4)][Neu5Ac(a2-3)Gal(b1-3)GlcNAc(b1-2)Man(a1-6)]Man(b1-4)GlcNAc(b1-4)GlcNAc
# Procedure, shortened: as §1
# [13] = target: Neu5Ac(a2-3)Gal(b1-4)GlcNAc(b1-3)Gal(b1-4)[Fuc(a1-3)]GlcNAc
# Procedure, shortened: as §1
# [14] = target: Neu5Ac(a2-3)[Neu5Ac(a2-6)]GalNAc
# Procedure, shortened: as §1
# [15] = target: Neu5Ac(a2-6)Gal(b1-4)GlcNAc(b1-2)Man(a1-3)[Man(a1-6)]Man(b1-4)GlcNAc(b1-4)GlcNAc
# Procedure, shortened: as §1
# [16] = target: Neu5Ac(a2-6)Gal(b1-4)GlcNAc(b1-3)Gal(b1-4)GlcNAc
# Procedure, shortened: as §1
# [17] = target: Neu5Ac(a2-6)Gal(b1-4)GlcNAc(b1-3)Gal(b1-4)GlcNAc(b1-3)Gal(b1-4)GlcNAc(b1-2)Man(a1-3)[Neu5Ac(a2-6)Gal(b1-4)GlcNAc(b1-3)Gal(b1-4)GlcNAc(b1-3)Gal(b1-4)GlcNAc(b1-2)Man(a1-6)]GalNAc
# Procedure, shortened: as §1
# [18] = target: Neu5Ac(a2-6)Gal(b1-4)GlcNAc(b1-3)[Neu5Ac(a2-6)Gal(b1-4)GlcNAc(b1-6)]GalNAc
# Procedure, shortened: as §1
# [19] = target: Neu5Ac(a2-6)GlcNAc(b1-4)GlcNAc
# Procedure, shortened: as §1
# [20] = target: Neu5Ac(a2-8)Neu5Ac(a2-8)Neu5Ac(a2-3)[Gal(b1-3)GalNAc(b1-4)]Gal(b1-4)Glc
# Procedure, shortened: as §1
# [21] = target: Neu5Ac(a2-8)Neu5Ac(a2-8)Neu5Ac(a2-3)[GalNAc(b1-4)]Gal(b1-4)Glc
# Procedure, shortened: as §1
# [22] = target: Neu5Gc(a2-3)Gal(b1-4)GlcNAc
# Procedure, shortened: as §1
# [23] = target: Neu5Gc(b2-6)Gal(b1-4)GlcNAc
# Procedure, shortened: as §1
binder,measurement,setting,value
GS13599A-bth-520-23-520 (Bacteroides thetaiotaomicron) (protein) SEDTMDRINKDHDHTTSVASRFILADVITSTAFSNASGDINTYASSYIEYEVGVDNQLYYAEVRENEPSSSSTFNNSWNGIYSSLKNARIIIDQCGEGGRDHGNDVTRGMAEVMAAYNCALIADFFGDAPCSQAALVDEKGSPVYMTPKMDTQQEIYTQIISYLDDAIANLQKEDLADVTEQDFLYAGDADKWLKFAYGLKARYTMRLINRSSNKSADYEKVLDYVSKSFTSADDQAAFDIYDSNNINPFYGFYNSRAGFGASTSLGTKLLAYNDPRANRAFFTPIVDKKRSQVAANDPSLVPAPNGSPDQSTSKYGISAFVYAKTAPTLLMSYHELMFLKAEALCRLNRDAEDALKEAVVAGLLNAENSISIAIKELGSGLNTNSSEVITETSAGKYFDDVVKAKYAANPLQETMIQKYLAMWGASGEATETYNDFRRMKGLNENFITLTNPNNSSKFPLRYPYGNSDTAANPEVKAAYGNGDYVYSEPVWWAGGSR,glycan array binding signal (z-score),[1],-0.448
same,glycan array binding signal (z-score),[2],-0.237
same,glycan array binding signal (z-score),[3],2.52
same,glycan array binding signal (z-score),[4],-1.27
same,glycan array binding signal (z-score),GlcNAc(b1-3)Fuc,-0.118
same,glycan array binding signal (z-score),[5],1.12
same,glycan array binding signal (z-score),[6],1.84
same,glycan array binding signal (z-score),[7],1.66
same,glycan array binding signal (z-score),[8],0.815
same,glycan array binding signal (z-score),GlcNAc(b1-3)GalNAc,-0.348
same,glycan array binding signal (z-score),[9],-0.942
same,glycan array binding signal (z-score),GlcNAc(b1-6)GalNAc,-0.798
same,glycan array binding signal (z-score),Kdn(a2-3)Gal(b1-4)GlcNAc,0.096
same,glycan array binding signal (z-score),[10],0.245
same,glycan array binding signal (z-score),Man(a1-3)[Man(a1-6)]Man,0.71
same,glycan array binding signal (z-score),[11],0.777
same,glycan array binding signal (z-score),[12],0.566
same,glycan array binding signal (z-score),[13],-0.897
same,glycan array binding signal (z-score),[14],-0.336
same,glycan array binding signal (z-score),[15],0.864
same,glycan array binding signal (z-score),[16],-1.27
same,glycan array binding signal (z-score),[17],2.37
same,glycan array binding signal (z-score),[18],0.2
same,glycan array binding signal (z-score),[19],0.611
same,glycan array binding signal (z-score),[20],1.71
same,glycan array binding signal (z-score),[21],-1.68
same,glycan array binding signal (z-score),[22],-0.966
same,glycan array binding signal (z-score),[23],-0.127

# From the supplement of paper PMC8728848
